Data taken from the supplement of paper PMC10849652.
The full data set covers some 7,900 targets. This sample favours those with a hit. About 0.6% of all pairs of compound and target were hits. Unmarked numbers belong to inactive results.

Columns and labels:
Experiment in all cases: log2 fold change, soluble protein after heating vs DMSO (PISA); higher = thermal stabilisation; K562 cells, 10 uM, 30 min; active = over 0.2 and 3.5 SD of the protein, either way, in both replicates (recomputed)
[1] = compound: COC1=CC=C(C=C1)CN2C=CC3=C2C=C(C=C3)C(=O)NO
In short: (§1)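 Values are thermal stability changes relative to control samples and are taken from duplicates. They are stated as log2 fold changes. Before quantification by TMTpro 16plex LC-MS/MS with equalised channel sums, K562 cells at 2×10^6 cells/mL were treated with 10 μM compound for 30 min, heated in aliquots for 3 min across 48°C-58°C, pooled, extracted in PBS with 0.5% NP-40 at 4°C, and centrifuged at 21,000xg for 90 min to give the soluble supernatant.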

filanesib = compound: CON(C)C(=O)N1N=C(c2cc(F)ccc2F)S[C@@]1(CCCN)c1ccccc1 [filanesib]
In short: as §1

zotarolimus = compound: CO[C@H]1C[C@@H]2CC[C@@H](C)[C@@](O)(O2)C(=O)C(=O)N2CCCC[C@H]2C(=O)O[C@H]([C@H](C)C[C@@H]2CC[C@H](n3cnnn3)[C@H](OC)C2)CC(=O)[C@H](C)/C=C(\C)[C@@H](O)[C@@H](OC)C(=O)[C@H](C)C[C@H](C)/C=C/C=C/C=C/1C [zotarolimus]
In short: as §1

idasanutlin = compound: COc1cc(C(=O)O)ccc1NC(=O)[C@@H]1N[C@@H](CC(C)(C)C)[C@](C#N)(c2ccc(Cl)cc2F)[C@H]1c1cccc(Cl)c1F [idasanutlin]
In short: as §1

alisertib = compound: COc1cc(Nc2ncc3c(n2)-c2ccc(Cl)cc2C(c2c(F)cccc2OC)=NC3)ccc1C(=O)O [alisertib]
In short: as §1

[2] = compound: COc1cc2nc(-c3cc(F)ccc3O)nc(N[C@@H]3CNC[C@H]3C(C)(C)O)c2cc1OC
In short: as §1

gefitinib = compound: COc1cc2ncnc(Nc3ccc(F)c(Cl)c3)c2cc1OCCCN1CCOCC1 [gefitinib]
In short: as §1

[3] = compound: COc1cccc2cc(-c3nc([C@H]4CC[C@H](C(=O)O)CC4)n4ncnc(N)c34)[nH]c12
In short: as §1

lapatinib = compound: CS(=O)(=O)CCNCc1ccc(-c2ccc3ncnc(Nc4ccc(OCc5cccc(F)c5)c(Cl)c4)c3c2)o1 [lapatinib]
In short: as §1

pictilisib = compound: CS(=O)(=O)N1CCN(Cc2cc3nc(-c4cccc5[nH]ncc45)nc(N4CCOCC4)c3s2)CC1 [pictilisib]
In short: as §1

[4] = compound: CS(=O)(=O)c1ccc(-c2cnc(N)c(C(=O)Nc3ccccc3)n2)cc1
In short: as §1

crizotinib = compound: C[C@@H](Oc1cc(-c2cnn(C3CCNCC3)c2)cnc1N)c1c(Cl)ccc(F)c1Cl [crizotinib]
In short: as §1

[5] = compound: C[C@@H]1COCCN1C2=NC(=NC(=C2)C3(CC3)S(=O)(=O)C)C4=C5C=CNC5=CC=C4
In short: as §1

[6] = compound: C[C@H](C1=CC=C(C=C1)C(=O)NC2=C3C=CNC3=NC=C2)N
In short: as §1

duvelisib = compound: C[C@H](Nc1ncnc2nc[nH]c12)c1cc2cccc(Cl)c2c(=O)n1-c1ccccc1 [duvelisib]
In short: as §1

gandotinib = compound: Cc1cc(Nc2cc(CN3CCOCC3)c3nc(C)c(Cc4ccc(Cl)cc4F)n3n2)n[nH]1 [gandotinib]
In short: as §1

tozasertib = compound: Cc1cc(Nc2cc(N3CCN(C)CC3)nc(Sc3ccc(NC(=O)C4CC4)cc3)n2)n[nH]1 [tozasertib]
In short: as §1

[7] = compound: Cc1cc(SCc2sc(-c3ccc(C(F)(F)F)cc3)nc2C)ccc1OCC(=O)O
In short: as §1

doramapimod = compound: Cc1ccc(-n2nc(C(C)(C)C)cc2NC(=O)Nc2ccc(OCCN3CCOCC3)c3ccccc23)cc1 [doramapimod]
In short: as §1

ispinesib = compound: Cc1ccc(C(=O)N(CCCN)[C@@H](c2nc3cc(Cl)ccc3c(=O)n2Cc2ccccc2)C(C)C)cc1 [ispinesib]
In short: as §1

Chain of UniProt Q14181 (Q14181 whole entry, looked up): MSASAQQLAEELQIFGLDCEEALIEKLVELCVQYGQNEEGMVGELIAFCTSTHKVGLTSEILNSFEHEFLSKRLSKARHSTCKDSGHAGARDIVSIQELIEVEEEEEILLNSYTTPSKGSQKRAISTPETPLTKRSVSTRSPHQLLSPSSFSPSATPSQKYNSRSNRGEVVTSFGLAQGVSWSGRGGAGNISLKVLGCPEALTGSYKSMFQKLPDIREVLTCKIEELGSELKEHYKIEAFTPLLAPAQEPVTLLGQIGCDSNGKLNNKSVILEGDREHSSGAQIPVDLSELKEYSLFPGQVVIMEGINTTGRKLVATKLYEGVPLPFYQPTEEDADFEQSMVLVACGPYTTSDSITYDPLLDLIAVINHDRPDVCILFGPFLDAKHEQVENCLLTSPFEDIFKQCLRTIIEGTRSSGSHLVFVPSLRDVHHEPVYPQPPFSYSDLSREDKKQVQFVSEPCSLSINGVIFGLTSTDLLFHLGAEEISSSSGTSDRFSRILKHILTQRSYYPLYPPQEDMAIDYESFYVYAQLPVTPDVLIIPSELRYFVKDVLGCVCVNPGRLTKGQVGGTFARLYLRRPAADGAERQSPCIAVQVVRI
Chain of UniProt O43164 (O43164 whole entry, looked up): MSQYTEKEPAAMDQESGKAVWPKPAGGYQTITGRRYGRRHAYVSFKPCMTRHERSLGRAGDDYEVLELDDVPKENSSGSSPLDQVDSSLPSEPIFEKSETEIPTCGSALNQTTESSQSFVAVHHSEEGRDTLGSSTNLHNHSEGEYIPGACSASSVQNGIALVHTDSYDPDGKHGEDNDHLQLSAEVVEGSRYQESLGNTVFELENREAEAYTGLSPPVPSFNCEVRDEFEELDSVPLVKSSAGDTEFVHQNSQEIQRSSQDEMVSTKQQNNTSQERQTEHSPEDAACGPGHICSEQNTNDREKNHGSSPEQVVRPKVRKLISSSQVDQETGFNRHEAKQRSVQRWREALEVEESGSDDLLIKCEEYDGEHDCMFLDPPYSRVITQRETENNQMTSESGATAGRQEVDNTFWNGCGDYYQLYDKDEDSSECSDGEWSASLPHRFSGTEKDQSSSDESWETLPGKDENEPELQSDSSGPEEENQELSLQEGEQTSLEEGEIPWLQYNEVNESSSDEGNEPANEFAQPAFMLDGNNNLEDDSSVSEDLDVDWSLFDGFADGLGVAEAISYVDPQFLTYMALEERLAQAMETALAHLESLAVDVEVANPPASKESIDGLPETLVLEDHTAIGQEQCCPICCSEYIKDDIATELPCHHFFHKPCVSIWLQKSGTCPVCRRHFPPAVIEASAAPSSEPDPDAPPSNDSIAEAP
Chain of UniProt O15067 (O15067 whole entry, looked up): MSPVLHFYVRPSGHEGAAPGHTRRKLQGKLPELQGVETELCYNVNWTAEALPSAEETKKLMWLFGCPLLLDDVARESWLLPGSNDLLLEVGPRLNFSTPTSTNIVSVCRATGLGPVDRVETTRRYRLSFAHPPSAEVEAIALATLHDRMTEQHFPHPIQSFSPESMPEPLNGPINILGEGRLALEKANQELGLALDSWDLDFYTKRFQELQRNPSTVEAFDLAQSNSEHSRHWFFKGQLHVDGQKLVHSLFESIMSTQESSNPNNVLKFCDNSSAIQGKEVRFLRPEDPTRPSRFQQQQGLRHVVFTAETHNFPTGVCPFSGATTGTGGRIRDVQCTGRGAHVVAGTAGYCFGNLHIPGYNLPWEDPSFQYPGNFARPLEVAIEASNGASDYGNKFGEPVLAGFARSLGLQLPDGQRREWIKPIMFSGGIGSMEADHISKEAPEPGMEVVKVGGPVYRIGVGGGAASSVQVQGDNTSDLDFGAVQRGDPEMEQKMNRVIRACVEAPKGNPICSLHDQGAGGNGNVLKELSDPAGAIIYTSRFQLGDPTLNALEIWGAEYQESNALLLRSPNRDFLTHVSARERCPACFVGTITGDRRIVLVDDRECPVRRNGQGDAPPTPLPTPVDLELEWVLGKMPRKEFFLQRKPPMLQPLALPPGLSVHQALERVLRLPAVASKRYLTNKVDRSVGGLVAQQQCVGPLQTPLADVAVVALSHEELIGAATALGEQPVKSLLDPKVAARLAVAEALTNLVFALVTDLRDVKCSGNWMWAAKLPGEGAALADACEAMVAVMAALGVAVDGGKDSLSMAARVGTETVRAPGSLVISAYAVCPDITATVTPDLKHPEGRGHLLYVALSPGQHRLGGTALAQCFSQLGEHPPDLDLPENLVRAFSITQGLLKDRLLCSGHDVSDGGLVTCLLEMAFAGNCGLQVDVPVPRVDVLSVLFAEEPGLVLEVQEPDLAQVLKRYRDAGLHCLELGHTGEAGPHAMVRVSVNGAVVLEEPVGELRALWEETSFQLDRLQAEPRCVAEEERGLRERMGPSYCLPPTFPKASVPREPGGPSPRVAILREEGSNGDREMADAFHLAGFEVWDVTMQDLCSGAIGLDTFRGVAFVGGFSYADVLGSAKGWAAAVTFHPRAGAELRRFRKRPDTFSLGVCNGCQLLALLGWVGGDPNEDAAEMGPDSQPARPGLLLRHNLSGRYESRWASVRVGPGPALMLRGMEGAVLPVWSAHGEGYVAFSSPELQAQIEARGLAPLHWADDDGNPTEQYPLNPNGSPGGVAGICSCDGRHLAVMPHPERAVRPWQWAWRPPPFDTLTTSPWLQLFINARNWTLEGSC
Chain of UniProt O15530 (O15530 whole entry, looked up): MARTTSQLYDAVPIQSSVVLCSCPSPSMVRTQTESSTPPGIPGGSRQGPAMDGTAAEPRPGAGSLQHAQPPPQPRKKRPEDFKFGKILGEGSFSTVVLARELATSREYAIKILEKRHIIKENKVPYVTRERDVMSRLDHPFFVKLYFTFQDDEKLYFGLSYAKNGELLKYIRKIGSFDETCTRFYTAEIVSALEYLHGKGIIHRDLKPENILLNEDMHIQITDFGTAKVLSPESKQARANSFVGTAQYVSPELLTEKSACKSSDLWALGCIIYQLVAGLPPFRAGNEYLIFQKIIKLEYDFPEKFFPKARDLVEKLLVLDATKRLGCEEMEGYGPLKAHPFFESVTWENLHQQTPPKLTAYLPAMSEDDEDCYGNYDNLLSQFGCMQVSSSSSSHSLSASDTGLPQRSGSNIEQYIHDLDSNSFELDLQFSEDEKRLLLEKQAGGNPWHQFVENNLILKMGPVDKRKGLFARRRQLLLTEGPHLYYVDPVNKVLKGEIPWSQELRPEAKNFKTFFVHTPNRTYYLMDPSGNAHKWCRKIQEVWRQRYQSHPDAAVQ
Chain of UniProt P62136 (P62136 whole entry, looked up): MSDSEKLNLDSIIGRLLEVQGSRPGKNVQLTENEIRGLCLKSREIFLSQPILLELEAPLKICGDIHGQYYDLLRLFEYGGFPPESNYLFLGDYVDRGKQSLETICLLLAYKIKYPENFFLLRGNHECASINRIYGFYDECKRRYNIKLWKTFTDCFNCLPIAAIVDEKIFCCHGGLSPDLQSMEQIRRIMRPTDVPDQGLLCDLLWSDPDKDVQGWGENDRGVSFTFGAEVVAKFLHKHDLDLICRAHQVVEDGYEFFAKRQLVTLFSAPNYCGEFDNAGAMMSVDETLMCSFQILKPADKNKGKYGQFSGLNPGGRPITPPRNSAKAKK
Chain of UniProt Q9Y5Y5 (Q9Y5Y5 whole entry, looked up): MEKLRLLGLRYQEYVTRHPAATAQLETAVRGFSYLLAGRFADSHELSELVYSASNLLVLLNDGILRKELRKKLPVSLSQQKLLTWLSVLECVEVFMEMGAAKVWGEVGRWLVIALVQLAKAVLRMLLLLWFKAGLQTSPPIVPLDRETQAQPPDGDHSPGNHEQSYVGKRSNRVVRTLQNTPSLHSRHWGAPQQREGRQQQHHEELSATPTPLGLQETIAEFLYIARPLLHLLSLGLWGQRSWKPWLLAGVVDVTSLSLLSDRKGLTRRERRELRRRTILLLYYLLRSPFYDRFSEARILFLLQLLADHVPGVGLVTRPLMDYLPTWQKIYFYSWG
Chain of UniProt O96011 (O96011 whole entry, looked up, change not shown): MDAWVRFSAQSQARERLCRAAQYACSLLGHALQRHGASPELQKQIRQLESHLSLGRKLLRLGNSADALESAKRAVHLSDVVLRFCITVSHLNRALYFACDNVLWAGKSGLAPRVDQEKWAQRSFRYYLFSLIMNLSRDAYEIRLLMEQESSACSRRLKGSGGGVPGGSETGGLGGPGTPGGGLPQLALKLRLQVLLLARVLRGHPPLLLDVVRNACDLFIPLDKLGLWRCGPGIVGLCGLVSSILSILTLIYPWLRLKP
Chain of UniProt P10644 (P10644 whole entry, looked up): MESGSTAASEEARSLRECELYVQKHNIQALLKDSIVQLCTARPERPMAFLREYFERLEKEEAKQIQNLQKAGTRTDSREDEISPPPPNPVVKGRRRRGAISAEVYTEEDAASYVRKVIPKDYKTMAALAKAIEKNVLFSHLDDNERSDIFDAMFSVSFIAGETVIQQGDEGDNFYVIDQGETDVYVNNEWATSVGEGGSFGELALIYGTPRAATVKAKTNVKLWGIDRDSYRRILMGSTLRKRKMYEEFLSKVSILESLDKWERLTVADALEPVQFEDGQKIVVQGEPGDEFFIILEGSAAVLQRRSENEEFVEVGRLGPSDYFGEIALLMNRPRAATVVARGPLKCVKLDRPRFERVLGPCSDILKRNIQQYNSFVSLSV
Chain of UniProt P49642 (P49642 whole entry, looked up): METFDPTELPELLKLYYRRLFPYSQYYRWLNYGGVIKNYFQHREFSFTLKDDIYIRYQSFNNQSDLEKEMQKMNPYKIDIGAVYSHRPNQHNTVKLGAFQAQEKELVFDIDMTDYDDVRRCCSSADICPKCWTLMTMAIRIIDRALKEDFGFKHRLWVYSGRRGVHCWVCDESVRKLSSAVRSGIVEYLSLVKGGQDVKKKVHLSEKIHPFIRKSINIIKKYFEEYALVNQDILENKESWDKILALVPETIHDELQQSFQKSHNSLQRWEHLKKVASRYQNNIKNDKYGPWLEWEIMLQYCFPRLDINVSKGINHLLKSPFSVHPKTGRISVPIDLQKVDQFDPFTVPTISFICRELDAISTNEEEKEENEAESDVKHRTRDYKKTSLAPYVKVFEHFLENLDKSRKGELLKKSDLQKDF

| Target | log2 fold change [1] | log2 fold change (filanesib) | log2 fold change (zotarolimus) | log2 fold change (idasanutlin) | log2 fold change (alisertib) | log2 fold change [2] | log2 fold change (gefitinib) | log2 fold change [3] | log2 fold change (lapatinib) | log2 fold change (pictilisib) | log2 fold change [4] | log2 fold change (crizotinib) | log2 fold change [5] | log2 fold change [6] | log2 fold change (duvelisib) | log2 fold change (gandotinib) | log2 fold change (tozasertib) | log2 fold change [7] | log2 fold change (doramapimod) | log2 fold change (ispinesib) |
| --- | --- | --- | --- | --- | --- | --- | --- | --- | --- | --- | --- | --- | --- | --- | --- | --- | --- | --- | --- | --- |
| PRIM1 (UniProt P49642) | 0.04 | 0.001 | 0.073 | -0.06 | 0.052 | -0.012 | 0.011 | -0.053 | 0.007 | 0.021 | 0.051 | -0.066 | 0.039 | 0.086 | -0.011 | -0.131 | 0.001 | 0.102 | 0.007 | -0.082 |
| PRPSAP2 (UniProt O60256) | -0.168 | 0.084 | 0.029 | 0.012 | -0.078 | 0.011 | -0.022 | 0.025 | -0.011 | -0.233 (active) | 0 | 0.01 | 0.112 | -0.016 | -0.013 | 0.114 | 0.038 | 0.023 | -0.007 | 0.012 |
| POLA2 (UniProt Q14181) | 0.086 | -0.001 | 0.015 | -0.02 | 0.005 | 0.046 | 0 | -0.015 | 0.018 | 0.051 | 0.116 | -0.026 | 0.143 | -0.036 | 0.121 | -0.287 (active) | 0.091 | 0.047 | -0.013 | -0.028 |
| PFAS (UniProt O15067) | 0.149 | -0.045 | 0.069 | 0.085 | 0.029 | 0.26 | -0.005 | 0.013 | -0.063 | -0.449 (active) | -0.062 | 0.124 | 0.014 | 0 | -0.026 | -0.152 | -0.132 | 0.081 | -0.018 | 0.128 |
| POLR2G (UniProt P62487) | 0.039 | -0.014 | -0.046 | -0.006 | -0.054 | 0.127 | 0.001 | 0.106 | -0.022 | 0.109 | 0.006 | 0.257 | 0.111 | 0.125 | 0.087 | 0.191 | -0.051 | -0.026 | -0.016 | 0.035 |
| PDCD6 (UniProt O75340) | -0.06 | -0.124 | -0.03 | -0.106 | 0.092 | 0.047 | -0.021 | 0.013 | -0.035 | 0.038 | 0.029 | -0.047 | 0.051 | -0.021 | 0.03 | -0.056 | 0.05 | 0.038 | 0.002 | -0.045 |
| PJA2 (UniProt O43164) | -0.022 | 0.004 | -0.071 | 0.11 | -0.008 | 0.024 | -0.016 | 0.001 | -0.001 | -0.049 | 0.032 | -0.042 | -0.126 | 0.091 | -0.021 | 0.097 | -0.018 | -0.118 | 0.033 | -0.098 |
| PPP1CA (UniProt P62136) | 0.263 (active) | 0.012 | -0.032 | 0.016 | 0.024 | 0.015 | 0.032 | 0.023 | 0.001 | 0.013 | 0.042 | 0.042 | 0.013 | -0.069 | 0.048 | 0.026 | 0.034 | -0.045 | -0.003 | 0.083 |
| PARN (UniProt O95453) | 0.001 | -0.015 | -0.009 | -0.028 | 0.001 | 0.051 | -0.009 | 0.04 | -0.028 | -0.036 | 0.028 | -0.095 | 0.125 | -0.025 | 0.048 | -0.127 | 0.024 | 0.069 | -0.037 | -0.021 |
| PEX11B (UniProt O96011) | 0.021 | -0.038 | -0.009 | -0.076 | -0.071 | -0.063 | -0.037 | 0.019 | 0.023 | 0.004 | -0.042 | 0.02 | 0.148 | -0.012 | 0.081 | -0.073 | 0.065 | 0.014 | 0.002 | 0.07 |
| PDPK1 (UniProt O15530) | -0.015 | -0.097 | 0.04 | -0.048 | -0.017 | 0.011 | -0.028 | 0.01 | -0.058 | -0.179 | -0.066 | -0.282 (active) | 0.081 | 0.013 | -0.206 | -0.173 | -0.085 | 0.015 | 0.003 | -0.143 |
| PRKAR1A (UniProt P10644) | 0.079 | 0.042 | 0.046 | -0.045 | -0.075 | 0.131 | 0.046 | -0.132 | 0 | 0.206 | 0.209 | 0.259 | 0.03 | 0.173 | 0.208 | 0.139 | 0.041 | 0.001 | 0 | -0.06 |
| PTPA (UniProt Q15257) | -0.015 | -0.022 | 0.02 | -0.064 | -0.041 | 0.034 | 0.018 | 0.036 | 0.012 | 0.02 | -0.001 | 0.028 | 0.074 | -0.117 | 0.052 | -0.037 | 0.024 | 0.013 | -0.001 | 0.091 |
| PYGB (UniProt P11216) | -0.024 | 0.035 | -0.023 | -0.013 | -0.019 | 0.237 (active) | -0.037 | 0.028 | -0.223 | -0.164 | -0.305 (active) | -0.057 | 0.015 | 0.107 | 0.026 | -0.045 | -0.04 | -0.002 | -0.005 | 0.013 |
| PEX16 isoform 2 (UniProt Q9Y5Y5) | 0.146 | -0.152 | 0.016 | -0.076 | -0.011 | -0.227 | -0.021 | 0.193 | 0.05 | -0.089 | -0.001 | -0.142 | 0.052 | -0.072 | 0.096 | -0.104 | 0.018 | 0.057 | 0.106 | -0.23 |
| PGM3 isoform 4 (UniProt O95394) | 0.052 | -0.135 | 0.007 | -0.079 | -0.007 | 0 | -0.028 | -0.01 | -0.014 | -0.047 | 0.025 | -0.098 | 0.04 | -0.024 | 0.043 | -0.034 | -0.019 | 0.108 | 0.016 | -0.09 |
